Data published in PubChem BioAssay (NCATS).
“And” between values parts separate entries of the source, which are not always exact repeats. Equal entries are not always repeated. Records with an inconclusive call do not appear. The source made the active and inactive calls. Calls come from the whole dose curve; as a rule, active = well fitted curve in the direction sought with a large enough effect; inconclusive = small, poorly fitted or top-dose-only effect, or another doubt; inactive = no such curve, though single readings can be large; an effect the other way counts as inactive or inconclusive.

Tests used:
[1] = target: Arylsulfatase A (Homo sapiens) (UniProt P15289); test: qHTS screen for enhancers of Arylsulfatase A (ASA1): LOPAC Validation Assay (AID 720538); note: potency is the fitted concentration of half-maximal effect
Sequence of Arylsulfatase A (Homo sapiens) (P15289 whole entry, looked up): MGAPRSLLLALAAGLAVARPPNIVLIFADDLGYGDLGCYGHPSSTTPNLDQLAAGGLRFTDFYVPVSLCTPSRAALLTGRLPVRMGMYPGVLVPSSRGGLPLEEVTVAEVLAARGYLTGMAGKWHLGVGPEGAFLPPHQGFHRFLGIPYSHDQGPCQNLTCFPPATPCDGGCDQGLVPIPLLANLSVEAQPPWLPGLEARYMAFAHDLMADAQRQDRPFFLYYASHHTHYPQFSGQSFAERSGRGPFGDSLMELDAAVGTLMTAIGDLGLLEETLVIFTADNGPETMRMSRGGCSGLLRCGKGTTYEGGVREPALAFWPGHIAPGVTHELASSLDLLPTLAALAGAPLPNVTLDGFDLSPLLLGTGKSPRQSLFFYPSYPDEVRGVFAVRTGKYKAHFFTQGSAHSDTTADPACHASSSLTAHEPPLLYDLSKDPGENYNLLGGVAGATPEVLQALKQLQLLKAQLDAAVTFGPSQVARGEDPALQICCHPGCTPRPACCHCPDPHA
Method in brief: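 Enhancer assay in patient-derived MLD fibroblasts carrying ASA-I179S: 48 h compound exposure at 37 C, then 14 h room-temperature pNCS turnover (0.5 mM final) in lysis buffer. Read by fluorescence at 525/598 nm after NaOH stop.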

[2] = qHTS for compounds that reverse cellular toxicity of Amyloid beta (A-beta) peptide in yeast: LOPAC Validation Assay (AID 720559);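 note: plate controls were DMSO for no effect and equimolar ferric chloride plus clioquinol rescue for full effect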
Method in brief: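 Rescue of A-beta toxicity was scored as yeast growth by 600 nm absorbance after 48 hr at 30 C with compound. Normalization used DMSO (negative) and equimolar ferric chloride plus clioquinol (positive).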

[3] = qHTS for Activators of Parkin Expression: LOPAC Validation Assay (NLuc Reporter) (AID 720572)
Method in brief: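 Compound effects on Parkin promoter activity were measured as NanoLuc luminescence after 24 h at 37 C. The neuronal reporter line also carried FLuc, which was read first. LOPAC compounds were tested at 7 concentrations, with normalization to DMSO (0%) and positive control (100%).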

[4] = qHTS for Activators of Parkin Expression: LOPAC Validation Assay (FLuc Reporter) (AID 720573)
Method in brief: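 FLuc signal from Parkin-promoter coincidence reporter neuronal cells, normalized to DMSO and positive control (100%). Cells (1,500/well) pre-incubated 24 h, then exposed to LOPAC compounds in 7-point dose response for 24 h at 37 C, 5% CO2.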

[5] = target: T1, Hexokinase-4 (Homo sapiens) + Glucokinase regulatory protein (Homo sapiens) (UniProt P35557+Q14397); test: qHTS assay for inhibitors of recombinant human GCK-GKRP interaction: Diaphorase-coupled assay (AID 743205)
T1 sequence (P35557 whole entry, looked up): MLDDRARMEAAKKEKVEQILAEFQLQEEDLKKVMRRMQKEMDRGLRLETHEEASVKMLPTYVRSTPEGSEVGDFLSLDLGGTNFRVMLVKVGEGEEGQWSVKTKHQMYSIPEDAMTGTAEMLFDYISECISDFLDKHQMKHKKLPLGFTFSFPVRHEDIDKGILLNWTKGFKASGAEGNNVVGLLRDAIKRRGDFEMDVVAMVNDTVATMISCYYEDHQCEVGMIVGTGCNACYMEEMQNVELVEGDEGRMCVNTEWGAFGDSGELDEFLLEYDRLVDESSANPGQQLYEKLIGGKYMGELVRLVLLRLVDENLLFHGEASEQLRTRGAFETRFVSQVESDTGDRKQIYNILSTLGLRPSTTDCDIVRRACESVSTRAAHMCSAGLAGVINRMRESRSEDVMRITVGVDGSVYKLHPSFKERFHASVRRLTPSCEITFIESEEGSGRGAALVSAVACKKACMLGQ
T1 sequence (Q14397 whole entry, looked up): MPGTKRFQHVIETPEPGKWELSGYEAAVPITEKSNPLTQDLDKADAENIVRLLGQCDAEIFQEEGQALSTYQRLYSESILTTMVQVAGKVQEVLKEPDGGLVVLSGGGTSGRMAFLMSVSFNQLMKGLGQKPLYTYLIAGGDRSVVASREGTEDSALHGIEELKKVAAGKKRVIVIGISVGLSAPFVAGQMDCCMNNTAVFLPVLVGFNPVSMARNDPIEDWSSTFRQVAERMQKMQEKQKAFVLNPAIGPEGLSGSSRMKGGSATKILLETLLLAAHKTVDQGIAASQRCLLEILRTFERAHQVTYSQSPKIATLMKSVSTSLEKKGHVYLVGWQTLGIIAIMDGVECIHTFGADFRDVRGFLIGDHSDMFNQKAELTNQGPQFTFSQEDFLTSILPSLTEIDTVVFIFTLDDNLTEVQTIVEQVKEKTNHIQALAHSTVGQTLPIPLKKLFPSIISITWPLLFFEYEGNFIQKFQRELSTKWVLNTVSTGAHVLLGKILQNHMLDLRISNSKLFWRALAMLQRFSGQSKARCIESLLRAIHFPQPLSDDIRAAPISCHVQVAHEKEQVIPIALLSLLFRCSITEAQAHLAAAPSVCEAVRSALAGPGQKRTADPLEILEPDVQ
Method in brief: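 A kinetic fluorescence read (Ex 525/Em 590 nm, every minute for 30 minutes) tracked resorufin from a G6PDH-diaphorase coupled GCK reaction. It contained 10 nM GST-GCK, 10 nM FLAG-GKRP, 5 mM glucose, 0.4 mM ATP in Hepes pH 7.6. Normalized to with/without-enzyme DMSO controls.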

[6] = target: T1, Hexokinase-4 (Homo sapiens) + Glucokinase regulatory protein (Homo sapiens); test: qHTS assay for inhibitors of recombinant human GCK-GKRP interaction: ADP-Glo assay (AID 743206);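 note: plate controls were DMSO plus enzyme for no effect and no enzyme for full effect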
Method in brief: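 Pin-transferred compounds meet a 15 nM GST-GCK/15 nM FLAG-GKRP/2 uM S6P mix (dispense concentrations). ATP is then added to 0.4 mM final with 5 mM glucose, and the reaction runs 60 min at room temperature. ADP is quantified luminescently.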

[7] = target: T1, Hexokinase-4 (Homo sapiens) + Glucokinase regulatory protein (Homo sapiens); test: qHTS assay for inhibitors of recombinant human GCK-GKRP interaction: HTRF assay (AID 743207);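 note: 0% = DMSO with GCK present and -100% = DMSO wells lacking GCK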
Method in brief: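 After 60 min equilibration at room temperature with anti-FLAG XL665 and anti-GST antibodies, FRET ratio (665/615 nm, excitation 320 nm) was read. Proteins: GST-GCK and FLAG-GKRP, each 5 nM, plus 2 uM S6P, pH 7.1 buffer; GCK-free wells define minimum signal.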

[8] = target: Tyrosine-protein kinase Yes (Homo sapiens) (UniProt P07947); test: qHTS for small molecule inhibitors of Yes1 kinase: Primary Screen (AID 686947); note: nearly all actives have a fitted effect of over 60% in size; note: potency is the fitted concentration of half-maximal effect
Sequence of Tyrosine-protein kinase Yes (Homo sapiens) (P07947 whole entry, looked up): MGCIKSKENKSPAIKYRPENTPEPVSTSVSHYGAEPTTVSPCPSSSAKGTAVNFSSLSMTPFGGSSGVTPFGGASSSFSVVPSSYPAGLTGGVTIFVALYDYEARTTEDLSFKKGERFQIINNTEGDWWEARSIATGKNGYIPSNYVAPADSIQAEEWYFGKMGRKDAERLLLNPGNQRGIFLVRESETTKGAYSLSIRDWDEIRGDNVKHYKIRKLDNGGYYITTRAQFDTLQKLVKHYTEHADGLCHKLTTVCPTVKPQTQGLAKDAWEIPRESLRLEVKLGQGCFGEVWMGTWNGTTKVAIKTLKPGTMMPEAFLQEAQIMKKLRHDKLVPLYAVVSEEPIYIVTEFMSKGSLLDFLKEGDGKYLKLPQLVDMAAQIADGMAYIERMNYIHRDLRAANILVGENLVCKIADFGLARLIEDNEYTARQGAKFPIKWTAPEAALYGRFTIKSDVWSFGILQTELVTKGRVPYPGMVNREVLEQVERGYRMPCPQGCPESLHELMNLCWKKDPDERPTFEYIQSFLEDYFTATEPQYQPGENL
Method in brief: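 In this qHTS format, inhibition is expressed relative to DMSO controls with enzyme (maximum) and without enzyme (minimum). The 60 min room-temperature reaction uses 0.1 mM ATP, with ADP detected by luminescence.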

[9] = qHTS for small molecule inhibitors of Yes1 kinase: Counter Assay (AID 686950);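 note: no kinase present so only ADP-Glo detection of a fixed ADP amount is tested; luminescence from ADP-Glo reporting ADP in a fixed ATP and ADP mixture; series mostly up to about 77 µM; 0% = DMSO wells with ATP plus ADP and -100% = ATP-only wells without ADP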
Method in brief: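 ADP-Glo luminescence read after a 60 min room-temperature incubation of compound with an ATP/ADP mix (0.08 mM/0.02 mM) and no kinase, following a 20 min compound preincubation. Signal scaled between ATP+ADP (max) and 0.1 mM ATP-only (min) wells; Tris pH 7.5, Mg2+, DTT.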

[10] = qHTS Assay for Identifying Gametocytocidal Compounds (AID 743244); note: potency is the fitted concentration of half-maximal effect;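 for max response: % is set by controls: 0 for no effect and ±100 for the full control effect; actives lower the fluorescent signal which means gametocytes are killed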; details: P. falciparum 3D7 stage III-V gametocytes, alamarBlue, 72 h; max response: stronger effect = lower value
Method in brief: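 3D7 gametocytes, stages III–V, 20,000/well; cpd 72 h, 37 °C/5% CO2; + alamarBlue 24 h; fluor. Ex 525/Em 598.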

Cc1ccc(S(=O)(=O)N[C@@H](CCCCN)C(=O)CCl)cc1
active: Potency [1] 3.01 µM
inactive: outcome [2] | outcome [3] | outcome [4] | outcome [5] | outcome [6] | outcome [7]

CC1=C2C[C@@H]3[C@@H](CC=C4C[C@@H](O)CC[C@@]43C)[C@@H]2CC[C@]12O[C@H]1C[C@H](C)CN[C@H]1[C@H]2C
inactive: Potency [8] | outcome [9]
active: Potency [10] 23.5 µM

CC[C@@H](CO)NC(=O)[C@@H]1C=C2c3cccc4[nH]cc(c34)C[C@H]2N(C)C1
inactive: Potency [1] | outcome [2] | outcome [3] | outcome [4] | outcome [5] | outcome [6] | outcome [7]

c1ccc2c(c1)OCC(C1=NCCN1)O2 (stereo not given)
active: Potency [10] 6.31 µM and 3.55 µM
inactive: Potency [1] | outcome [2] | outcome [3] | outcome [4] | outcome [5] | outcome [6] | outcome [7]

C[C@@H]1[C@@H](C(=O)C[C@H]2O[C@@H]3O[C@]4(C)CC[C@@H]5[C@H](C)CC[C@@H]([C@H]2C)[C@@]35OO4)O[C@@H]2O[C@]3(C)CC[C@H]4[C@H](C)CC[C@@H]1[C@@]24OO3
inactive: Potency [8] | outcome [9]
active: Potency [10] 0.0066 µM

CC(C)=CCOc1c2occc2cc2ccc(=O)oc12
inactive: Potency [1] | outcome [2] | outcome [3] | outcome [4] | outcome [5] | outcome [6] | outcome [7] | max response [10] -4.41% and 18.6%

O=C(O)C(=O)c1cn(Cc2ccccc2)c2ccc(-c3ccc(OC(F)(F)F)cc3)cc12
inactive: outcome [9] | max response [10] 14.9%

CCCN1CCC[C@@H]2Cc3[nH]ncc3C[C@H]21
inactive: Potency [1] | outcome [2] | outcome [3] | outcome [4] | outcome [5] | outcome [6] | outcome [7] | max response [10] -4.72% and 8.32% and 17.4%

O=c1[nH]c2ccccc2n1CCCN1CCC(n2c(=O)[nH]c3cc(Cl)ccc32)CC1
inactive: Potency [1] | outcome [2] | outcome [3] | outcome [4] | outcome [5] | outcome [6] | outcome [7] | max response [10] -7.84% and 21.7%

NCC1(CC(=O)O)CCCCC1
inactive: Potency [1] | outcome [2] | outcome [3] | outcome [4] | outcome [5] | outcome [6] | outcome [7] | max response [10] 10.3%

O=c1c(O)c(-c2ccc(O)c(O)c2)oc2cc(O)cc(O)c12
inactive: max response [10] 43.6% and 2.58% and 14.8%
active: Potency [8] 15.4 µM

NCC(CC(=O)O)c1ccc(Cl)cc1 (stereo not given)
inactive: Potency [1] | outcome [2] | outcome [3] | outcome [4] | outcome [5] | outcome [6] | outcome [7] | max response [10] 0.281% and 9.05%

Cc1cc2c(C(C)C)c(O)c(O)c(C=O)c2c(O)c1-c1c(C)cc2c(C(C)C)c(O)c(O)c(C=O)c2c1O
active: Potency [8] 30.7 µM | Potency [1] 19 µM
inactive: outcome [4] | max response [10] 0.673%

Cn1c(CCCC(=O)O)nc2cc(N(CCCl)CCCl)ccc21
inactive: Potency [8] | outcome [9] | max response [10] -0.45%

CNC(=O)N1N=C(c2ccc(N)cc2)c2cc3c(cc2CC1C)OCO3 (stereo not given)
inactive: outcome [9] | max response [10] -1.27%

CCCCC/C=C\C/C=C\C/C=C\C/C=C\CCCC(=O)NC1CC1
inactive: Potency [8] | outcome [9] | max response [10] 45.8%

CC(=O)[C@H]1CC[C@H]2[C@@H]3CC[C@H]4C[C@H](O)CC[C@]4(C)[C@H]3C(=O)C[C@]12C
inactive: Potency [1] | outcome [2] | outcome [3] | outcome [4] | outcome [5] | outcome [6] | outcome [7] | max response [10] -4.24% and 9.55%

Cc1sc2c(c1C)C(c1ccc(Cl)cc1)=N[C@@H](CC(=O)OC(C)(C)C)c1nnc(C)n1-2
inactive: Potency [8] | outcome [9] | max response [10] -19.5%

CC(O)(CS(=O)(=O)c1ccc(F)cc1)C(=O)Nc1ccc(C#N)c(C(F)(F)F)c1 (stereo not given)
inactive: outcome [9] | outcome [2] | outcome [3] | outcome [4] | outcome [5] | outcome [6] | outcome [7] | max response [10] 4.22% and -26.1%

CNCCC(Oc1ccc(C(F)(F)F)cc1)c1ccccc1 (stereo not given)
inactive: Potency [1]

C[C@]12CC[C@@H]3c4ccc(O)cc4C[C@@H](CCCCCCCCCS(=O)CCCC(F)(F)C(F)(F)F)[C@H]3[C@@H]1CC[C@@H]2O (stereo not given in full)
inactive: Potency [1]

Cc1cccc(C)c1NC(=O)CN1CCCC1=O
inactive: Potency [1] | outcome [2] | outcome [3] | outcome [4] | outcome [5] | outcome [6] | outcome [7] | max response [10] 12.6%

COc1ccc(C(=O)c2c(C)n(CCN3CCOCC3)c3ccccc23)cc1
inactive: outcome [9] | max response [10] 6.23% and 9.75%
